PubChem BioAssay AID1566 (Sanford-Burnham Center for Chemical Genomics, 2009)
Where “and” joins values, the source holds several entries; their conditions need not be identical. Equal values may be shown once. The campaign covered roughly 290,000 compounds. About 1,800 (0.62%) were called active. This is one part of a sample in which actives are shown more often than they occur. Cut-off read from the data, not from the text of the source: active = inhibition above about 50%; inactive = the rest.

Assay: NOD2 signaling inhibitors, cell-based, luminescence, uHTS, HEK293 (AID 1566)
Conditions: HEK293 NOD2/NF-kB luciferase reporter, at 4 µM, hits give high values

Row | Compound | inhibition
1 | COc1cc(/C=C2\SC(=O)N(CCN)C2=O)ccc1OS(=O)(=O)c1cc(C)ccc1C | -1.9% (inactive)
2 | CN=c1scc(-c2cccs2)n1/N=C/c1ccc(O)c(O)c1O | -25.9% (inactive)
3 | CCOc1ccccc1NC(=O)CNC(=O)CNC(=O)Cc1ccccc1 | -3.4% (inactive)
4 | COC(=O)c1sccc1NC(=O)CSc1ccccc1NS(=O)(=O)c1ccc(Cl)cc1 | 28.6% (inactive)
5 | O=C(N/N=C/c1ccc([N+](=O)[O-])o1)c1cc2c(ccc3ccccc32)o1 | 12.1% (inactive)
6 | COc1ccccc1C1(O)C(=O)Nc2ccccc21 (configuration not stated) | 24.1% (inactive)
7 | CCN1CCN(C2=C(NS(=O)(=O)c3ccc(Br)cc3)C(=O)c3ccccc3C2=O)CC1 | 50.9% (active)
8 | COc1ccc(-n2c(=O)c(CCC(=O)N(C)Cc3ccccc3C)nc3ccccc32)cc1 | 0.2% (inactive)
9 | CCCn1c(SCC(=O)NC2CCCCC2)nnc1-c1ccccn1 | 22.2% (inactive)
10 | CCN1CCN(Cc2ccc(NC(=O)c3cc(NC(=O)C(=O)c4c[nH]c5ccccc45)cc(OC)c3)cc2C(F)(F)F)CC1 | 5.4% (inactive)
11 | CCOc1cc(/C=C2\SC(=O)N(CC(=O)Nc3ccccc3F)C2=O)cc([N+](=O)[O-])c1O | 55.8% (active)
12 | CN1/C(=C\C=C(/C#N)C(=O)Nc2ccc(Cl)cc2)C(C)(C)c2ccccc21 | 50.6% (active)
13 | CCC(=O)Nc1cccc2ccccc12 | 15.5% (inactive)
14 | COc1ccc(OC)c(NC(=O)CCCC(=O)NC2CCCCC2)c1 | 10.6% (inactive)
15 | COc1ccc(S(=O)(=O)Nc2ccc3c(c2)OCO3)cc1OC | -22.1% (inactive)
16 | Cc1ccc(C)c(-n2c(-c3ccc4c(c3)OCO4)n[nH]c2=S)c1 | 13.9% (inactive)
17 | CCOC(=O)CNC(=O)c1cc(-c2ccc3c(c2)OCCO3)oc1C | -25% (inactive)
18 | O=C(CNC(=O)c1ccc(Oc2ccccc2)cc1)OC1CCCCC1=O (configuration not stated) | 10.8% (inactive)
19 | O=C(c1ccc(Cl)c([N+](=O)[O-])c1)N1CCCc2ccccc21 | -7.5% (inactive)
20 | CCNC(=S)N1CCN(CC(=O)Nc2ccc(OC)cc2)CC1 | -3.6% (inactive)
21 | CCOC(=O)c1nc2sc3c(c2c(=O)[nH]1)CCC(C)C3 (configuration not stated) | 45.5% (inactive)
22 | Cc1ncc(CO)c(/C=N/NC(=O)c2ccc(Br)cc2)c1O | 51.6% (active)
23 | CC(=O)/C(=C/c1ccc(N(C)C)cc1)C(=O)c1ccccc1 | -7.8% (inactive)
24 | Cc1ccccc1NC(=O)C(C)Sc1nnc(-c2ccncc2)n1CC1CCCO1 (configuration not stated) | -16.6% (inactive)
25 | O=C(Cc1ccc(Cl)cc1)Nc1ccccc1Sc1ccccc1 | 0.7% (inactive)

Row | Compound | inhibition
26 | CCN(CC)C(=O)CNc1ccc(C(F)(F)F)cc1[N+](=O)[O-] | 4.7% (inactive)
27 | CCOc1ccc(N=C2SC(C(=O)Nc3ccccc3C#N)C(N)=C2C(=O)Nc2ccc(Cl)cc2)cc1 (configuration not stated) | 13.4% (inactive)
28 | CCCCCc1ccc(-c2ccc(/C=C/C(=O)O)cc2)nc1 | -82.7% (inactive)
29 | COc1cc(C(=O)Nc2scc(-c3ccc(C)cc3)c2C(=O)O)cc(OC)c1OC | 42.9% (inactive)
30 | COc1ccc2c(c1)cc(C(=O)N[C@H](C(=O)N1CCC(C(=O)O)CC1)C(C)C)n2C | -3.6% (inactive)
31 | O=C(NCCN1CCOCC1)c1ccccc1N1C(=O)[C@@H]2Cc3c([nH]c4ccccc34)C(c3ccccc3)N2C1=O (some centres not stated) | 5.2% (inactive)
32 | CC(=O)Nc1ccc(NC(=O)CSc2nc3c([nH]c4ccccc43)c(=O)n2-c2ccccc2F)cc1 | 34.3% (inactive)
33 | C/C(=C\c1ccccc1)CN1CCN(Cc2ccc(C)o2)C(CCO)C1 (configuration not stated) | -6.3% (inactive)
34 | CC1CCN(S(=O)(=O)c2nnc(NC(=O)c3cccc([N+](=O)[O-])c3)s2)CC1 | 37.1% (inactive)
35 | COc1cccc(/C=N/Nc2ncnc(N)c2[N+](=O)[O-])c1OC | -39.2% (inactive)
36 | COCCCN=C1NN=C(c2cc(C)n(Cc3ccccc3Cl)c2C)CS1 | -30.7% (inactive)
37 | O=C1CCCCC1Sc1nnc(-c2ccc3c(c2)OCO3)o1 (configuration not stated) | 71.3% (active)
38 | O=C1NN=C(c2ccccc2)CC1c1c[nH]c2ccccc12 (configuration not stated) | -14% (inactive)
39 | Cc1cc(=O)n2nc(N3CCC(C(=O)N4CCN(c5ccccc5)CC4)CC3)sc2n1 | -8.2% (inactive)
40 | Nc1nnc(COc2ccccc2)s1 | -4.5% (inactive)
41 | c1ccc(COCCC2CO2)cc1 (configuration not stated) | -8.4% (inactive)
42 | CC(C)(C)C(=O)Nc1ccc(-c2cnco2)cc1 | 2.7% (inactive)
43 | Cc1sc2ncnc(NCCc3ccc(S(N)(=O)=O)cc3)c2c1C | 55.7% (active)
44 | CCOC(=O)c1ccc(Nc2nc(N3CCOCC3)nc(N3CCOCC3)n2)cc1 | -7.2% (inactive)
45 | CCOC(=O)N1CCC(N2CCN(Cc3ccc(C)o3)C(CCO)C2)CC1 (configuration not stated) | 2.4% (inactive)
46 | O=C(O)c1ccc2c(c1)CCC2 | 25.5% (inactive)
47 | CC(CCc1ccco1)N(C)S(=O)(=O)c1csc(C(N)=O)c1 (configuration not stated) | 15% (inactive)
48 | COc1ccc(Cn2c(=O)[nH]c3cc(C(=O)N4CCN(c5ccccn5)CC4)ccc3c2=O)cc1 | 3% (inactive)
49 | O=C(Nc1c(-c2ccc(F)cc2)nc2ccccn12)c1ccc(F)cc1 | 79.7% (active)
50 | Cc1nc(NCCc2ccc(S(N)(=O)=O)cc2)c2c(C)c(C)sc2n1 | 45.1% (inactive)

Row | Compound | inhibition
51 | O=C(O)c1ccc(NCc2ccc3c(c2)OCO3)cc1 | 6.2% (inactive)
52 | Cc1cc(NC(=O)CSc2ncnc3ccccc23)no1 | 20% (inactive)
53 | CCCCn1c(SCC(=O)N2CCC(C)CC2)nc2ccsc2c1=O | -2.9% (inactive)
54 | Cc1ccc(C(=O)c2cnc3ccccc3c2-c2ccccc2)cc1 | 50.7% (active)
55 | COCCn1c(C)cc(C(=O)COC(=O)c2ccccc2Br)c1C | 68.7% (active)
56 | CC(=O)N(c1ccccc1)C1CCCC1 | 16.4% (inactive)
57 | CC1(C)c2ccccc2N2CCC(=O)NC21/C=C/c1ccco1 (configuration not stated) | 3.8% (inactive)
58 | COc1ccc(-c2nn(C)c(=O)c3ccccc23)cc1NC(=O)COc1ccc(C)cc1 | 53.6% (active)
59 | Cc1ccsc1/C=N/NC(=O)C1CC(=O)N(c2ccc(F)cc2)C1 (configuration not stated) | 16.6% (inactive)
60 | CCOC(=O)C1=C2c3ccc4ccccc4c3CC(C)(C)N2C(=O)C1=O | 17.7% (inactive)
61 | COc1ccc(/C=N/Nc2nnc(-c3ncc[nH]3)c3ccccc23)cc1 | -81.3% (inactive)
62 | O=C(NC1CCCN(CCc2ccccc2)C1)c1c(F)cccc1F (configuration not stated) | 4.3% (inactive)
63 | CC(=O)c1cccc(NC(=O)N2CCCCCC2)c1 | 6.3% (inactive)
64 | COc1ccccc1CNC(=O)N1CCN(c2ccccc2)CC1 | 8.6% (inactive)
65 | CC1CCCN(c2ccc3nc4ccccc4c(=O)n3n2)C1 (configuration not stated) | 4.1% (inactive)
66 | COc1ccc(S(=O)(=O)N(C)C(C)CCc2ccco2)cc1 (configuration not stated) | -3.3% (inactive)
67 | Cc1cccc(-n2ncc3c(N(C)C4CCCCC4)ncnc32)c1 | 72.3% (active)
68 | COc1cc(NS(=O)(=O)c2ccc(N/C=C(\C=O)c3nc4ccccc4o3)cc2)nc(OC)n1 | 11% (inactive)
69 | COc1ccc(C(=O)NC(=S)Nc2ccc(N3CCOCC3)cc2)cc1Cl | 13.8% (inactive)
70 | COCC(C)n1c(C)cc(C(=O)COC(=O)CNC(=O)c2ccccc2)c1C (configuration not stated) | 20.5% (inactive)
71 | COc1ccc(-c2nc3ccccc3s2)cc1 | -217% (inactive)
72 | CC(=O)Nc1cc2ccccc2oc1=O | 9% (inactive)
73 | c1ccc(-c2csc3nnc(SCc4ccc5c(c4)OCCO5)n23)cc1 | 33.7% (inactive)
74 | O=C(N/C(=C\c1cccnc1)C(=O)N1CCCCC1)c1cccc(Br)c1 | 0.3% (inactive)
75 | COc1ccccc1NC(=O)c1cc2n(n1)C(C(F)(F)F)CC(c1ccc3c(c1)OCO3)N2 (configuration not stated) | 35.9% (inactive)

Row | Compound | inhibition
76 | CCCc1sc(N/N=C/c2ccccn2)nc1-c1ccc(Br)cc1 | -44.6% (inactive)
77 | c1ccc(CNc2ncnc3ccccc23)cc1 | 55.3% (active)
78 | Cc1sc2ncnc(N[C@@H](CCC(=O)O)C(=O)O)c2c1C | 2.8% (inactive)
79 | COC(=O)C(Cc1ccc(O)cc1)NC(=O)C(C)NC(=O)c1ccc(C(C)(C)C)cc1 (configuration not stated) | -9.1% (inactive)
80 | COc1ccc(NS(=O)(=O)/C=C/c2ccccc2)cc1 | 17.1% (inactive)
81 | COc1ccc(OCCSc2nc(C)c(Cc3ccccc3)c(=O)[nH]2)cc1 | 25.5% (inactive)
82 | COc1cc(OC)c(OC)cc1/C=C1/Cc2ccccc2C1=O | 26.6% (inactive)
83 | CSc1ccc(C(=O)C2CCCN(C(=O)CCc3c(C)nn(C)c3C)C2)cc1 (configuration not stated) | 50.1% (active)
84 | CC1Sc2ccc(S(=O)(=O)N3CCC(C(=O)Nc4cccc(Cl)c4)CC3)cc2NC1=O (configuration not stated) | 14.4% (inactive)
85 | NC(=O)CC(NC(=O)Cc1ccc(Br)cc1)c1ccc(NCCN2CCOCC2)c([N+](=O)[O-])c1 (configuration not stated) | -1.2% (inactive)
86 | O=C(O)CSc1nc2ccccc2s1 | 0.2% (inactive) and -11.4% (inactive)
87 | Cc1nc2scc(C)n2c(=O)c1S(=O)(=O)NC(C)c1ccccc1 (configuration not stated) | 20.2% (inactive)
88 | COc1ccc(N2C(=O)c3ccccc3NC23CCC(C)CC3)cc1 (configuration not stated) | -58.1% (inactive)
89 | OCCNc1nc(C2CC2)nc2c1nnn2Cc1ccccc1Cl | 3.7% (inactive)
90 | O=S(=O)(Nc1cc(Sc2ncn[nH]2)c(O)c2ccccc12)c1ccccc1 | 19% (inactive)
91 | COc1cc(SC)ccc1C(=O)Nc1nc(C)cs1 | 72.2% (active)
92 | O=C(/C=C/c1cn(-c2ccccc2)nc1-c1cccnc1)N1CCCC1 | 50.2% (active)
93 | COC(=O)Cc1[nH]n(-c2nc3ccccc3s2)c(=O)c1C(C)=O | -18.8% (inactive)
94 | COc1ccc(C)cc1NS(=O)(=O)c1ccc(-c2cnc(C3CC3)o2)cc1 | 27.1% (inactive)
95 | CC(C)CC(=O)Nc1cccc(C(C)O)c1 (configuration not stated) | -0.6% (inactive)
96 | O=C(N/N=C/c1cn(-c2ccccc2)nc1-c1cccnc1)c1cccnc1 | 7.5% (inactive)
97 | COc1ccc(C/C(C)=N/NC(=O)c2cccnc2)cc1 | -5.6% (inactive)
